Assay results taken from PubChem BioAssay (NCATS).
Inconclusive results are not listed. The source made the active and inactive calls. Unless noted, calls follow the shape of the dose curve; as a rule, active = well fitted curve in the direction sought with a large enough effect; inconclusive = small, poorly fitted or top-dose-only effect, or another doubt; inactive = no such curve, though single readings can be large; an effect the other way counts as inactive or inconclusive.

Legend:
[1] = target: Lysosomal acid glucosylceramidase (Homo sapiens) (UniProt P04062); experiment: Glucocerebrosidase-p2 (AID 348; in the data active = potency below about 10 µM; also: potency is read from the fitted curve at half-maximal effect); conditions: purified GBA, blue fluorogenic substrate, 40 min
Chain of Lysosomal acid glucosylceramidase (Homo sapiens) (P04062 whole entry, looked up): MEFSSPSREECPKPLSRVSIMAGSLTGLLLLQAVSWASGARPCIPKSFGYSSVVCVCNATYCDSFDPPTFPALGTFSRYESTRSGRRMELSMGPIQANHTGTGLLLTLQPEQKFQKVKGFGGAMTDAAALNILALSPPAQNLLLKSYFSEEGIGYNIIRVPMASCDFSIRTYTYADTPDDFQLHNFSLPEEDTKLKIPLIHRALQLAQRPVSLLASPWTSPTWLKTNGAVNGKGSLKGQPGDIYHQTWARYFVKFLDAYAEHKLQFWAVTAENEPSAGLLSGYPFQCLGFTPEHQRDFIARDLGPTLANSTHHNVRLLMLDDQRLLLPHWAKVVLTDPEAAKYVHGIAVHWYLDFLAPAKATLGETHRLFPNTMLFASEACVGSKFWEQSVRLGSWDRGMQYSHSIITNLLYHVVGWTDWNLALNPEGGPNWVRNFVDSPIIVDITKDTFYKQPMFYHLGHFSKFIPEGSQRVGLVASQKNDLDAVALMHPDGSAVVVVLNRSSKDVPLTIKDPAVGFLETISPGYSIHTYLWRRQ
Method in brief: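 Compounds titrated from 0.6 nM upwards against 0.2 nM enzyme in pH 5.9 citric acid/KH2PO4, taurocholate, tween-20; blue fluorogenic substrate 80 uM, 40 min room temperature, stopped and read Ex 365/Em 440 for AC50.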

[2] = AP1 Signaling Pathway (AID 357; active = well fitted curve in either direction with a large enough effect, not every such curve was filed as active;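 also: ME-180 reporter cells stimulated with EGF at its EC50 level; % is scaled to controls: 0 for no effect and ±100 for the full control effect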); conditions: ME-180 AP-1-bla reporter, EGF-induced, beta-lactamase ratio, 5 h; at 7.69 µM (top of the series) unless noted
Method in brief: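 AP-1-bla ME-180 cells, Opti-MEM + 0.5% dialyzed FBS, plated overnight 37 °C. Cpd titration + EC50 EGF, 5 h 37 °C. CCF4 2.5 h RT; ex 405, em 460/530 ratio → %activity, AC50.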

[3] = target: Cytochrome P450 1A2 (Homo sapiens) (UniProt P05177); experiment: p450-cyp1a2 (AID 410; calls by dose curve; also: potency is read from the fitted curve at half-maximal effect); conditions: recombinant CYP1A2, luciferin-ME demethylation, luminescence; series mostly up to 57 µM
Chain of Cytochrome P450 1A2 (Homo sapiens) (P05177 whole entry, looked up): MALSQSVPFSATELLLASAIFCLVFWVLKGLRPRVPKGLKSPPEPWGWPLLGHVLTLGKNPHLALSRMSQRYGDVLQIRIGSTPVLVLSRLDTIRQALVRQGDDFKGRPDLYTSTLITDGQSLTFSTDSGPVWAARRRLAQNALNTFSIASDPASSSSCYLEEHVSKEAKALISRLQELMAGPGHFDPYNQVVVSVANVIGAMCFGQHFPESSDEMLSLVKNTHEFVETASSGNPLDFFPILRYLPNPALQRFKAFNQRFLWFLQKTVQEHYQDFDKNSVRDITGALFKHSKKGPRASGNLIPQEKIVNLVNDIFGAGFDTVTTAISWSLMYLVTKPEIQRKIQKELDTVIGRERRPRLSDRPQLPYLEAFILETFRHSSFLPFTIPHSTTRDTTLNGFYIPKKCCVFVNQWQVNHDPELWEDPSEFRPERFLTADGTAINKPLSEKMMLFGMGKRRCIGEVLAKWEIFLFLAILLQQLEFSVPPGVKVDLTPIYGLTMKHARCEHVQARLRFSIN
Method in brief: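 Human CYP1A2 (20nM) demethylated Luciferin-ME at its Km (100uM) in 100mM KPO4. After 10 min compound preincubation, NADPH regeneration ran the reaction 60 min at room temperature. Luciferin was read by luminescence, normalized to 57 uM furafylline.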

[4] = NFAT Signaling Pathway (AID 444; active = well fitted curve in either direction with a large enough effect, not every such curve was filed as active;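 also: carbachol stimulus at about its EC50 of 1 µM final; % is scaled to controls: 0 for no effect and ±100 for the full control effect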); conditions: Jurkat NFAT-bla M1, carbachol, beta-lactamase ratio, 5 h; at 7.69 µM (top of the series) unless noted
Method in brief: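 Read-out: CCF4 FRET ratio (460 nm/530 nm) after 1 h RT dye loading, used for %activity and AC50 from titration series. Cells: Jurkat NFAT-β-lactamase/M1 line, treated with compound plus 1 uM carbachol for 5 h, 37 °C.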

[5] = Stat Signaling Pathway (AID 446; active = well fitted curve in either direction with a large enough effect, not every such curve was filed as active;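 also: ME-180 cervical cancer cells given 40 pM IL-6 alongside compound; SIE-controlled beta-lactamase reporter measured as 460/530 nm FRET emission ratio; % is scaled to controls: 0 for no effect and ±100 for the full control effect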); conditions: ME-180 SIE beta-lactamase reporter, IL-6 stimulated, 5 h; at 7.69 µM (top of the series) unless noted
Method in brief: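 Reporter line: ME-180 cervical carcinoma, SIE-beta-lactamase. Treatment: compound with 40 pM IL-6, 5 hrs, 37 C, in low-serum OPTI-MEM with 10 mM HEPES pH 7.3. Detection: 460/530 nm fluorescence.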

[6] = target: Glucocorticoid receptor (Homo sapiens) (UniProt P04150); experiment: GR-GFP Redistribution (AID 450;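 active = compounds whose dose series gives a full or clear partial fitted curve of increased nuclear translocation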; also: potency is read from the fitted curve at half-maximal effect); conditions: U2OS GR-GFP nuclear translocation, laser cytometry, 2 h
Chain of Glucocorticoid receptor (Homo sapiens) (P04150 whole entry, looked up, the tested form may be a part): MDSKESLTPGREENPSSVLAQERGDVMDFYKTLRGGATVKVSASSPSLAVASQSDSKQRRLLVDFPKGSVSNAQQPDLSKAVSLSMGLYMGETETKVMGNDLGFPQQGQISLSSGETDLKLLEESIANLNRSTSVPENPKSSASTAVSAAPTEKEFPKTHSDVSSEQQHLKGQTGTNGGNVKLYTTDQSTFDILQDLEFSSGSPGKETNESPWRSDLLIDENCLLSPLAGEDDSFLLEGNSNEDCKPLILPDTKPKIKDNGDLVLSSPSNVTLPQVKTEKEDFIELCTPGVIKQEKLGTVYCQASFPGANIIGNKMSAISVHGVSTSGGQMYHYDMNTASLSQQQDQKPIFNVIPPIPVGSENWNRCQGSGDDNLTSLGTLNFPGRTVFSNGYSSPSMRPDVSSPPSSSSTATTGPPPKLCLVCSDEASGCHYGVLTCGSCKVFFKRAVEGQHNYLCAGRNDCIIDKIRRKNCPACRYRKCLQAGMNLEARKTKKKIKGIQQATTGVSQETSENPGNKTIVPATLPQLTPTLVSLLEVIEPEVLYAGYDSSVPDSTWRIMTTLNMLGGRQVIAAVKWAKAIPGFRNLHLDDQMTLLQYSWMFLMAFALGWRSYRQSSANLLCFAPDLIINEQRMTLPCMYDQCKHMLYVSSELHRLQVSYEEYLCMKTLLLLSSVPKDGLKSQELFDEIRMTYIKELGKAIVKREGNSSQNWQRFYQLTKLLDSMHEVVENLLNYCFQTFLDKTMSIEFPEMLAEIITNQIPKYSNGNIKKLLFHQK

[7] = target: Glucocorticoid receptor (Homo sapiens) (UniProt P04150); experiment: GR-EFC Redistribution (AID 451; calls by dose curve; also: potency is read from the fitted curve at half-maximal effect); conditions: CHO-K1 GR-EFC translocation, beta-gal luminescence, 2 h
Method in brief: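 Translocation of GR-ED fusion to nuclear EA restores b-gal, read by luminescence after 1 h room-temperature detection. Engineered CHO-K1 biosensor cells, 1,000/well, exposed 2 h at 37 C to titrations up to 46 uM final.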

[8] = target: Cytochrome P450 3A4 (Homo sapiens) (UniProt P08684); experiment: qHTS Assay for Activators of Cytochrome P450 3A4 (AID 885); conditions: recombinant CYP3A4, Luciferin-PPXE luminescence, 60 min; series mostly up to 57.1 µM; also: nearly all actives have a fitted effect of over 65% in size
Chain of Cytochrome P450 3A4 (Homo sapiens) (P08684 whole entry, looked up): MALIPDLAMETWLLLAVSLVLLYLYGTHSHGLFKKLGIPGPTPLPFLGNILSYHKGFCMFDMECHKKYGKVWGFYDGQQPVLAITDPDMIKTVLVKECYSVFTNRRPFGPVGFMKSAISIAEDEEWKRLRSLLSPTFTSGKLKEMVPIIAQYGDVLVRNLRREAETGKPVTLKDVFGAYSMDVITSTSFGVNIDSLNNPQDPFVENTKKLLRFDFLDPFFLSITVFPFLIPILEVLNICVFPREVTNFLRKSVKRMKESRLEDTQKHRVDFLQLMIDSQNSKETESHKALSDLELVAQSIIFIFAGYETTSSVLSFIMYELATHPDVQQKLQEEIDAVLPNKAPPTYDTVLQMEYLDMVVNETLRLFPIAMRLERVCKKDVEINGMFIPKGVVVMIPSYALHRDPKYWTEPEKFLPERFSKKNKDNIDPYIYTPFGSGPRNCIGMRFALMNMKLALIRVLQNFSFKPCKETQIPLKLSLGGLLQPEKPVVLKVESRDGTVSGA
Method in brief: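 Signal was normalized against complete inhibition by 57 uM ketoconazole. The reaction used 20nM CYP3A4 with 25uM Luciferin-PPXE, 10-min compound preincubation and a 60-min NADPH-supported step at RT.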

[9] = qHTS Assay for Lipid Storage Modulators (AID 1519; calls by dose curve); conditions: Drosophila S3 cells, BODIPY lipid droplet/cell ratio, laser cytometry, cells loaded with oleic acid; for activity change, negative = inhibition: at 57.5 µM (top of the series)
Method in brief: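 Cells seeded at 5,000 per well were treated with compounds over a concentration series and loaded with oleic acid (400 uM, as added). Lipid droplet fluorescence (488 nm excitation, 500-530 nm channel) was read by laser-scanning cytometry and normalized to 20 uM Triacsin C.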

[10] = target: Dual specificity protein kinase CLK4 (Homo sapiens) (UniProt Q9HAZ1); experiment: qHTS Assay for Inhibitors of CDC-like Kinase 4 (Kinase-Glo Assay) (AID 1770); conditions: recombinant Clk4, Kinase-Glo ATP depletion luminescence; series mostly up to 66.7 µM; also: potency is read from the fitted curve at half-maximal effect; nearly all actives have a fitted effect of over 65% in size
Chain of Dual specificity protein kinase CLK4 (Homo sapiens) (Q9HAZ1 whole entry, looked up): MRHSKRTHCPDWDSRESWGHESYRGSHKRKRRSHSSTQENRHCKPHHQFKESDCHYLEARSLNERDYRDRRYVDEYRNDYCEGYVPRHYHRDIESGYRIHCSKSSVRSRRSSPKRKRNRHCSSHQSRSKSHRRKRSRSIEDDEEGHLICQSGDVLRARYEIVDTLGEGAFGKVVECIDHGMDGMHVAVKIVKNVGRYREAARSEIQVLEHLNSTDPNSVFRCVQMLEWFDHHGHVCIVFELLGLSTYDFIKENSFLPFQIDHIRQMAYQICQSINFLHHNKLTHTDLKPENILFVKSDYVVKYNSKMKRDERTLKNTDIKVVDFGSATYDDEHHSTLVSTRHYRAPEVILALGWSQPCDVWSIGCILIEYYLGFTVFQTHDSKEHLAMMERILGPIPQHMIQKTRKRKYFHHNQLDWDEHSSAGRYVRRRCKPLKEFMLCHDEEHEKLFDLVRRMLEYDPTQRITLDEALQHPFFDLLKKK
Method in brief: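 Substrate mix (RS peptide 100 uM, ATP 1 uM) dispensed, compound pinned in, then Clk4 added to 25 nM final. Incubated 4.5 h at RT; Kinase-Glo reagent added, luminescence read after 5 min.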

[11] = target: Dual specificity protein kinase CLK4 (Homo sapiens) (UniProt Q9HAZ1); experiment: qHTS Assay for Inhibitors of CDC-like Kinase 4 (ADP-Glo Assay) (AID 1771); conditions: recombinant CLK4, ADP-Glo luminescence; series mostly up to 80 µM; also: potency is read from the fitted curve at half-maximal effect; nearly all actives have a fitted effect of over 70% in size
Method in brief: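 Clk4 (25 nM) was incubated 1 hr at room temperature with 100 uM RS repeat peptide and 1 uM ATP in buffer with 2 mM MgCl2, 0.5 mM EGTA, 2.5 mM DTT. ADP formed was quantified by ADP-Glo luminescence.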

[12] = target: Ubiquitin carboxyl-terminal hydrolase 1 (Homo sapiens) (UniProt O94782); experiment: Inhibitors of USP1/UAF1: Pilot qHTS (AID 504865); conditions: purified USP1/UAF1, Ub-rhodamine cleavage fluorescence; series mostly up to 54.9 µM;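 also: rhodamine fluorescence freed from ubiquitin-rhodamine substrate followed over time; top concentration of the series differs between compounds; % is scaled to controls: 0 for no effect and ±100 for the full control effect; nearly all actives have a fitted effect of over 35% in size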
Chain of Ubiquitin carboxyl-terminal hydrolase 1 (Homo sapiens) (O94782 whole entry, looked up): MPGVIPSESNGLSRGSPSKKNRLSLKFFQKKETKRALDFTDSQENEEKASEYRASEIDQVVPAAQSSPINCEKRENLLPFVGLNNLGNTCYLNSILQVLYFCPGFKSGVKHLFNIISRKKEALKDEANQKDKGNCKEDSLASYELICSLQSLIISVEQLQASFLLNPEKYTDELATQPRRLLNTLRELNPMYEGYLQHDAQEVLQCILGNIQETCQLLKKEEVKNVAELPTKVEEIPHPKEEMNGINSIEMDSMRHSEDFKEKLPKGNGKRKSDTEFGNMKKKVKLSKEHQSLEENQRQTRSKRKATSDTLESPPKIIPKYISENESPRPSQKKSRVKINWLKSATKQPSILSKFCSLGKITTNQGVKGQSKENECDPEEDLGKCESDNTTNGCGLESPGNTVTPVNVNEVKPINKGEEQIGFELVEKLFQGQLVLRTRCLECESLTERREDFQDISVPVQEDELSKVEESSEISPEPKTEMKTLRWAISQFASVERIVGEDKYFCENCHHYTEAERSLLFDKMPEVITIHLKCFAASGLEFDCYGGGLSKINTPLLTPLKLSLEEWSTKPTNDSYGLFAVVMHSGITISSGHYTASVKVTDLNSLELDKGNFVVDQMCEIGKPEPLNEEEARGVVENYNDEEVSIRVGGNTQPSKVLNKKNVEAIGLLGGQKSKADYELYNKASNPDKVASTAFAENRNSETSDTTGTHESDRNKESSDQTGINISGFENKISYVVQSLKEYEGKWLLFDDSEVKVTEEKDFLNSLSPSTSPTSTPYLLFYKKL
Method in brief: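 In 50mM HEPES pH 7.8 containing 0.5mM EDTA, 1mM TCEP, 0.1 mg/ml BSA and 0.01% Tween-20, 1nM USP1/UAF1 is exposed to compound for 15 min, then Ub-Rho (150nM final) is added and fluorescence is read over time.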

[13] = Primary qHTS for small molecule stabilizers of the endoplasmic reticulum resident proteome: Secreted ER Calcium Modulated Protein (SERCaMP) assay (AID 1508630); conditions: SH-SY5Y GLuc-SERCaMP (Gaussia luciferase released on ER calcium loss) secretion, thapsigargin, luminescence; series mostly up to 38.4 µM; also: % is scaled to controls: 0 for no effect and ±100 for the full control effect
Method in brief: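 GLuc-SERCaMP-expressing SH-SY5Y cells, pretreated 16 h with compound, are challenged with thapsigargin to empty ER calcium stores; after 4 h, coelenterazine is added directly to the medium and luminescence is imaged.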

[14] = target: Mitogen-activated protein kinase 10 (Mus musculus) (UniProt Q61831); experiment: JNK3 AlphaScreen Assay (AID 530; active = well fitted curve in either direction with a large enough effect, not every such curve was filed as active); conditions: JNK3 lysate, c-Jun phosphorylation; series mostly up to 57.1 µM
Method in brief: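 Room-temperature AlphaScreen kinase assay; pre-activated HepG2 lysate as JNK3 source, biotin-GST-cJun(1-79) substrate, 10 uM ATP, compound 15 min preincubation.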

[15] = target: 3',5'-cyclic-AMP phosphodiesterase 4B (Homo sapiens) (UniProt Q07343); experiment: qHTS Assay for Inhibitors of PDE-IV (AID 607; active = well fitted activation curve with a large enough effect in the main read-out, with a control signal flat, not every such curve was filed as active; also: % of control where 0% means no effect); conditions: HEK293 ACTOne CNG channel cells, membrane potential fluorescence; series mostly up to 22.9 µM
Method in brief: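 Cell-based read-out of cAMP via a modified cyclic nucleotide-gated channel and membrane potential dye (535/590 nm) in HEK293 cells expressing PDE4 endogenously. Compounds tested up to 22.9 uM final; 100 uM RO 20-1724 reference.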

[16] = target: Cytochrome P450 3A4 (Homo sapiens) (UniProt P08684); experiment: qHTS Assay for Inhibitors and Substrates of Cytochrome P450 3A4 (AID 884); conditions: recombinant CYP3A4, Luciferin-PPXE luminescence; series mostly up to 57.1 µM; also: potency is read from the fitted curve at half-maximal effect; nearly all actives have a fitted effect of over 50% in size
Method in brief: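 20 nM human CYP3A4 with 25 uM Luciferin-PPXE (at KM) in 200 mM KPO4, preincubated 10 min with compound; NADPH regeneration started a 60 min RT reaction. Luciferin detected by luminescence, normalized to 57 uM ketoconazole as full inhibition.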

[17] = target: Cytochrome P450 2C9 (Homo sapiens) (UniProt P11712); experiment: qHTS Assay for Inhibitors and Substrates of Cytochrome P450 2C9 (AID 883); conditions: recombinant CYP2C9, luciferin-H luminescence, 60 min; series mostly up to 57.1 µM; also: potency is read from the fitted curve at half-maximal effect; nearly all actives have a fitted effect of over 60% in size
Chain of Cytochrome P450 2C9 (Homo sapiens) (P11712 whole entry, looked up): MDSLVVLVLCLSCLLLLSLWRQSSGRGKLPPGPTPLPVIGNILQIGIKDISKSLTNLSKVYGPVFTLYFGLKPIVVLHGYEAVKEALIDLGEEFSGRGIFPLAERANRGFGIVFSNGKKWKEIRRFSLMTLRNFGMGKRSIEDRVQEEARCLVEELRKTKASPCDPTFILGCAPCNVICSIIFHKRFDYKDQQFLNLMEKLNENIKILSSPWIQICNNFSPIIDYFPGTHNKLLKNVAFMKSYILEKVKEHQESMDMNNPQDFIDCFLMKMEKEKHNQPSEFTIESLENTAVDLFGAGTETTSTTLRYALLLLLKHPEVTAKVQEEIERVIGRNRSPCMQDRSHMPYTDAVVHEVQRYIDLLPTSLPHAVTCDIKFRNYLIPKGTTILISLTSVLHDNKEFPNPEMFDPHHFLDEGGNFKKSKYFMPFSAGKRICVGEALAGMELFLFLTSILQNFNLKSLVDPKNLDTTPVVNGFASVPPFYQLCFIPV
Method in brief: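 Turnover of Luciferin-H (100uM, KM) by 10nM human CYP2C9 was measured over 60 min at 37C with NADPH regeneration; inhibitors and some substrates reduce luminescence. Data normalized to sulphaphenazole 57uM.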

[18] = target: Cytochrome P450 2C19 (Homo sapiens) (UniProt P33261); experiment: qHTS Assay for Inhibitors and Substrates of Cytochrome P450 2C19 (AID 899); conditions: recombinant CYP2C19, luciferin-H EGE luminescence; series mostly up to 57.1 µM; also: potency is read from the fitted curve at half-maximal effect; nearly all actives have a fitted effect of over 60% in size
Chain of Cytochrome P450 2C19 (Homo sapiens) (P33261 whole entry, looked up): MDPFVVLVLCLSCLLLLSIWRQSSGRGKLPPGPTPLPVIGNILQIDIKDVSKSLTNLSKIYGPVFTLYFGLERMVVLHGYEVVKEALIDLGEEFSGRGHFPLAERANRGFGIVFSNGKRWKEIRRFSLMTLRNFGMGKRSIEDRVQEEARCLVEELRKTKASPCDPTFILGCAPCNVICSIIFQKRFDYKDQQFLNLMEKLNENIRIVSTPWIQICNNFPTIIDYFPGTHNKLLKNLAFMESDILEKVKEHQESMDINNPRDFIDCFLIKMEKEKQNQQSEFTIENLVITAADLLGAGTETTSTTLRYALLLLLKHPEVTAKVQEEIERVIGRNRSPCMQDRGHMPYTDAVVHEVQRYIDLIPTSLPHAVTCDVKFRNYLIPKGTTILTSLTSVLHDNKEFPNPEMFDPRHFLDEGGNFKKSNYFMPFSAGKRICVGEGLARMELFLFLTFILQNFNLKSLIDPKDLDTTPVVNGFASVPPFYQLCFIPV
Method in brief: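 Reactions contain 5nM enzyme, 10uM Luciferin-H EGE (KM) and 50mM KPO4; compound preincubates 10 min at 37C, NADPH regeneration starts turnover for 60 min. Luminescence after detection reagent gives activity.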

[19] = measured here: cell count channel max response
[20] = measured here: lipid channel max response

SMILES: O=c1cnc2cnc(Nc3ccccc3)nc2n1C1CC1
- Potency [1]: > 11.4 µM (inactive)
- activity change, negative = inhibition [2]: -23.3% (inactive)
- Potency [3]: 0.631 µM (active)
- activity change, negative = inhibition [4]: -2.7% (inactive)
- activity, negative = inhibition [5]: -21.3% (inactive)
- Potency [6]: > 9.22 µM (inactive)
- Potency [7]: > 46 µM (inactive)
- Potency [8]: inactive
- activity change, negative = inhibition [9]: -0.874% (inactive)
- max response [9, 19]: 4.87%
- max response [9, 20]: 2.12%
- Potency [10]: 2 µM (active)
- Potency [11]: 2.51 µM (active)
- Potency [12]: inactive
- Potency [13]: inactive

SMILES: COc1ccc(-n2c(=O)cnc3cnc(OC)nc32)cc1
- Potency [1]: > 11.4 µM (inactive)
- activity change, negative = inhibition [2]: -6% (inactive)
- activity change, negative = inhibition [4]: -7.79% (inactive)
- activity, negative = inhibition [5]: -11.2% (inactive)
- Potency [6]: > 9.22 µM (inactive)
- Potency [7]: > 46 µM (inactive)
- outcome [14]: inactive
- Potency [15]: inactive
- activity change, negative = inhibition [9]: 4.86% (inactive)
- max response [9, 19]: 24.2%
- max response [9, 20]: 29.5%
- Potency [10]: 15.8 µM (active)
- Potency [11]: 14.1 µM (active)
- Potency [12]: inactive
- Potency [13]: inactive

SMILES: O=c1cnc2cnc(Nc3ccccc3)nc2n1Cc1cccs1
- Potency [1]: > 11.4 µM (inactive)
- Potency [3]: 1 µM (active)
- Potency [6]: > 9.22 µM (inactive)
- Potency [7]: > 46 µM (inactive)
- outcome [14]: inactive
- Potency [8]: inactive
- activity change, negative = inhibition [9]: 1.01% (inactive)
- max response [9, 19]: 12.8%
- max response [9, 20]: 12.5%
- Potency [10]: 1.41 µM (active)
- Potency [11]: 2 µM (active)
- Potency [12]: inactive
- Potency [13]: inactive

SMILES: COc1ccc(CNc2ncnc3ccc(-c4cccnc4)cc23)c(OC)c1
- Potency [1]: > 11.4 µM (inactive)
- Potency [3]: 0.398 µM (active)
- activity change, negative = inhibition [4]: 29.9% (inactive)
- activity, negative = inhibition [5]: 2.05% (inactive)
- Potency [6]: > 46 µM (inactive)
- Potency [7]: > 46 µM (inactive)
- outcome [14]: inactive
- Potency [16]: 1.26 µM (active)
- Potency [8]: inactive
- activity change, negative = inhibition [9]: -5.09% (inactive)
- max response [9, 19]: -15.1%
- max response [9, 20]: -21.1%
- Potency [10]: 14.1 µM (active)
- Potency [11]: 14.1 µM (active)
- Potency [12]: inactive
- Potency [13]: inactive

SMILES: COc1ccc(CNc2ncnc3ccc(-c4cccc(NS(C)(=O)=O)c4)cc23)c(OC)c1
- Potency [1]: > 11.4 µM (inactive)
- Potency [3]: 7.94 µM (active)
- activity, negative = inhibition [5]: -11.9% (inactive)
- Potency [6]: > 46 µM (inactive)
- Potency [7]: > 46 µM (inactive)
- outcome [14]: inactive
- Potency [17]: 0.501 µM (active)
- Potency [16]: 2 µM (active)
- Potency [8]: inactive
- Potency [18]: 2.51 µM (active)
- activity change, negative = inhibition [9]: -4.77% (inactive)
- max response [9, 19]: -8.13%
- max response [9, 20]: -11.3%
- Potency [10]: 11.2 µM (active)
- Potency [11]: 25.1 µM (active)
- Potency [12]: inactive
- Potency [13]: inactive
